Data taken from PMC7819943, “Rice protein-binding microarrays: a tool to detect cis-acting elements near promoter regions in rice”.
Whole data set: some 35,000 sequences, median “fluorescence intensity (a.u.)” near 10,000, cut for the highest 2% near 52,000. The sample holds the highest values, similar sequences and a random draw of the others, so the mix is not that of the screen.

Target: T1, OsWOX13 (Oryza sativa, UniProt Q5QMM3 1-267)
T1 sequence: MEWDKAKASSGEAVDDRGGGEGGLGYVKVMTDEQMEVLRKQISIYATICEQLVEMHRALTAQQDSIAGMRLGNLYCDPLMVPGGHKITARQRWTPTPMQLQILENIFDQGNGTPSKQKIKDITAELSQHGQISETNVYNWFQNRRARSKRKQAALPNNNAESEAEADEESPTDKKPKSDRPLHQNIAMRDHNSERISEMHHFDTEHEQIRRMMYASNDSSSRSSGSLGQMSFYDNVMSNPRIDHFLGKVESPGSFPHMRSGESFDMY
Experiment: protein-binding microarray (RPBM); PBS, 2% BSA, 51.3 ng/ul salmon testes DNA, 50 uM zinc acetate, 200 nM TF, 25 C, 1 h; high values mean tight binding
Conditions: protein: recombinant; tags: N-terminal polyhistidine and DsRed monomer fusion (pET32a); label: CyDye5-dUTP incorporated in the synthesized complementary strand; 3' TTTTT single-stranded linker to array surface; dsDNA, one strand shown
In short: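 Ni–NTA purification followed expression in E. coli BL21-CodonPlus of transcription factors fused N-terminally to a polyhistidine tag and DsRed. At 200 nM in PBS with 2% BSA, salmon testes DNA and 50 µM zinc acetate, the protein was incubated for 1 h at 25 °C with a custom Agilent array that had been primer-extended with Cy5-dUTP and blocked with 2% BSA. After washing, the array was read on an Axon 4000B scanner. The binding signal is per-feature fluorescence intensity in arbitrary units.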

Row | Sequence | binding signal
1 | GTTAATTTAATTGAAATTTAAATTTAAATCAATCTGCATTCGGAGTCACCTAGTGCAG | 57600 fluorescence intensity (a.u.)
2 | AAAATTGACTATAAATGATTTGGAGCCGGTAGTTGGCTATCGGAGTCACCTAGTGCAG | 51700 fluorescence intensity (a.u.)
3 | TACAAATTGATTGGCTATAGGTCAAATAGTGGATCCTAGACGGAGTCACCTAGTGCAG | 56000 fluorescence intensity (a.u.)
4 | ATAATGGCATAATTTAAATTTTACAAAATACTTATGACACCGGAGTCACCTAGTGCAG | 12600 fluorescence intensity (a.u.)
5 | AGGGAATTTTATGATTTGCATTGGTGCTGAGGTCAAACCCCGGAGTCACCTAGTGCAG | 7180 fluorescence intensity (a.u.)
6 | TCTGGGTGATTTGTTGCAAAAGAATATTTTAATTCACTGCCGGAGTCACCTAGTGCAG | 14000 fluorescence intensity (a.u.)
7 | AGCTAATACTTAATTAATCACGCGTTAATGGACTGCTCCGCGGAGTCACCTAGTGCAG | 26700 fluorescence intensity (a.u.)
8 | GTTAGGGTTTTCTTTTGATTGTCAGGGTTTTCTTTTGATTCGGAGTCACCTAGTGCAG | 3960 fluorescence intensity (a.u.)
9 | TTTGGAAATTATCTATGAATTTACCTAGTTTCATCGTCCACGGAGTCACCTAGTGCAG | 4970 fluorescence intensity (a.u.)
10 | ATTGACTTGACGACCGCCATGAATTCATCTCATCTCATCTCGGAGTCACCTAGTGCAG | 5970 fluorescence intensity (a.u.)
11 | TGCTAATGACTGATTAATTAGGCTTAATAAATTTGTCTCGCGGAGTCACCTAGTGCAG | 64800 fluorescence intensity (a.u.)
12 | ATTAATGATTGATAGTCAGTCACTTAGCCATGTTATTTTGCGGAGTCACCTAGTGCAG | 65500 fluorescence intensity (a.u.)
13 | CTAAAATTTAATTAATCATACGACAGTGAATTTCTCATTTCGGAGTCACCTAGTGCAG | 20300 fluorescence intensity (a.u.)
14 | GCTTTCAATAAAACTTCATTAATTGAGGCTAAAATGTTACCGGAGTCACCTAGTGCAG | 5100 fluorescence intensity (a.u.)
15 | ACAAGTTGATGGGGACACTTTTCTTATGTAGTATATAATTCGGAGTCACCTAGTGCAG | 3270 fluorescence intensity (a.u.)
16 | TTTTCTTGATTAATTAAATATAAATTTGCATTTCATTTCACGGAGTCACCTAGTGCAG | 16900 fluorescence intensity (a.u.)
17 | CTTAAATCATGATGATTTTATTGGTTGTTGGCATGCACAGCGGAGTCACCTAGTGCAG | 30500 fluorescence intensity (a.u.)
18 | TAAATTGACATGATTAATTGAAACCACGCCATTCAGCAATCGGAGTCACCTAGTGCAG | 65500 fluorescence intensity (a.u.)
19 | ATAACTTTTAATTTAAGCTAATTTTATTTCTGCCGGACATCGGAGTCACCTAGTGCAG | 19600 fluorescence intensity (a.u.)
20 | GTTTTAATTGTTTTACTGATTTGCAAATGAGTCTGGGATGCGGAGTCACCTAGTGCAG | 63500 fluorescence intensity (a.u.)
21 | TGGCCTTGATTTGCTTCCTGAATGTGCCTGCTTCCTTACACGGAGTCACCTAGTGCAG | 18100 fluorescence intensity (a.u.)

Row | Sequence | binding signal
22 | CATGTCTCAATAAATTGATCGTTGGCAAAATCGGTTAGTCCGGAGTCACCTAGTGCAG | 4980 fluorescence intensity (a.u.)
23 | TTTGGGTGTTAGTGTCTTAATTAGTGTGTGAGCCCCATCCCGGAGTCACCTAGTGCAG | 3790 fluorescence intensity (a.u.)
24 | TCGAACAGGCCCTTAATTATCTGAGCTATCCTGCATGCTTCGGAGTCACCTAGTGCAG | 8320 fluorescence intensity (a.u.)
25 | TCCTAGGTGATCTGGGTGATTGTGAGTGAGTTTTGTTTCGCGGAGTCACCTAGTGCAG | 4180 fluorescence intensity (a.u.)
26 | AAGAATTAATTAATGTTTAACTAGATGGCCTTATTATCTCCGGAGTCACCTAGTGCAG | 34300 fluorescence intensity (a.u.)
27 | CTCTAGTTGATGATGGAAATCATTGACAAGAACTATAGCACGGAGTCACCTAGTGCAG | 22100 fluorescence intensity (a.u.)
28 | ATCCGATTAATTAATTTGATTTAATGTAATGTAATTAGGGCGGAGTCACCTAGTGCAG | 64600 fluorescence intensity (a.u.)
29 | TATAAATTTAGTCAAATTTAAAGCAGTTTGATTTTGACCACGGAGTCACCTAGTGCAG | 26800 fluorescence intensity (a.u.)
30 | GTCTAATTGTGATTTTATATTTTAATTAATTATATATTGTCGGAGTCACCTAGTGCAG | 34800 fluorescence intensity (a.u.)
31 | TATTAATTGATGCGATTTAAATTATCTTTGGTCTTGATGTCGGAGTCACCTAGTGCAG | 50000 fluorescence intensity (a.u.)
32 | AAAGATAATTGAAAAGTAAACTTGTTGACAGACGGAATCCCGGAGTCACCTAGTGCAG | 30400 fluorescence intensity (a.u.)
33 | TGCATAAGTGTTAAATTGACAGCCACTTGGTCTGTTCGTTCGGAGTCACCTAGTGCAG | 21700 fluorescence intensity (a.u.)
34 | GTCGATAAATTATTCGCGGCACAATTATTTGTGCCCCATTCGGAGTCACCTAGTGCAG | 5580 fluorescence intensity (a.u.)
35 | GAGACCATATCATTGATAGATACATGCATGCATCCTACTACGGAGTCACCTAGTGCAG | 7660 fluorescence intensity (a.u.)
36 | GTCTTTATTTGATTGATCATCTGGCATCAATCAATCGGCTCGGAGTCACCTAGTGCAG | 65500 fluorescence intensity (a.u.)
37 | CCATATAATTATGCTTGTTATTATGTGACAAAGAGCGGGTCGGAGTCACCTAGTGCAG | 25400 fluorescence intensity (a.u.)
38 | GAATAATCAATTGCCGAATACGTTCTGGACATGGATATTGCGGAGTCACCTAGTGCAG | 6880 fluorescence intensity (a.u.)
39 | TTTGCTAATGACAAATTAATTAGGCTTAATAAATTCGTCTCGGAGTCACCTAGTGCAG | 41500 fluorescence intensity (a.u.)
40 | GAGATATAATTGATTAGAGTTACTTTCAATCTTTTCCGTGCGGAGTCACCTAGTGCAG | 62000 fluorescence intensity (a.u.)
41 | GGAATTAATTAATGAATCACGTAGGCTACCTGGGTTGAAGCGGAGTCACCTAGTGCAG | 45800 fluorescence intensity (a.u.)
42 | CATAATTAGCGGTTGATTACTGTAGCATCACTGTAACAAACGGAGTCACCTAGTGCAG | 29600 fluorescence intensity (a.u.)
